Data published in the supplement of paper PMC3334620.
Over roughly 33,000 sequences, “E-score (-0.5 to 0.5)” has its median near -0.054; the highest 2% begin near 0.39. Many of the other results were omitted from the sample, so the highest values are more common in it than they were.

molecular target: Ylr278c (UniProt Q05854); assay: PBM E-score (8-mer binding enrichment) (E-score (-0.5 to 0.5)); higher = stronger / more preferred TF binding; details: protein concentration: 200 nM; construct: GST-DNA-binding domain
Summary of the method: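 PURExpress in vitro transcription/translation supplied GST-tagged yeast transcription factors, either full-length or DNA-binding domain. Applied at about 100-200 nM to universal all-10-mer Agilent arrays double-stranded by primer extension, the bound protein was detected with fluorescent anti-GST. E-scores, modified Wilcoxon-Mann-Whitney statistics, were given by the Universal PBM Analysis Suite to ungapped eight-base words pooled with their reverse complements after masliner normalisation.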

UniProt Q05854, sequence (Q05854 whole entry, the tested form may be a part): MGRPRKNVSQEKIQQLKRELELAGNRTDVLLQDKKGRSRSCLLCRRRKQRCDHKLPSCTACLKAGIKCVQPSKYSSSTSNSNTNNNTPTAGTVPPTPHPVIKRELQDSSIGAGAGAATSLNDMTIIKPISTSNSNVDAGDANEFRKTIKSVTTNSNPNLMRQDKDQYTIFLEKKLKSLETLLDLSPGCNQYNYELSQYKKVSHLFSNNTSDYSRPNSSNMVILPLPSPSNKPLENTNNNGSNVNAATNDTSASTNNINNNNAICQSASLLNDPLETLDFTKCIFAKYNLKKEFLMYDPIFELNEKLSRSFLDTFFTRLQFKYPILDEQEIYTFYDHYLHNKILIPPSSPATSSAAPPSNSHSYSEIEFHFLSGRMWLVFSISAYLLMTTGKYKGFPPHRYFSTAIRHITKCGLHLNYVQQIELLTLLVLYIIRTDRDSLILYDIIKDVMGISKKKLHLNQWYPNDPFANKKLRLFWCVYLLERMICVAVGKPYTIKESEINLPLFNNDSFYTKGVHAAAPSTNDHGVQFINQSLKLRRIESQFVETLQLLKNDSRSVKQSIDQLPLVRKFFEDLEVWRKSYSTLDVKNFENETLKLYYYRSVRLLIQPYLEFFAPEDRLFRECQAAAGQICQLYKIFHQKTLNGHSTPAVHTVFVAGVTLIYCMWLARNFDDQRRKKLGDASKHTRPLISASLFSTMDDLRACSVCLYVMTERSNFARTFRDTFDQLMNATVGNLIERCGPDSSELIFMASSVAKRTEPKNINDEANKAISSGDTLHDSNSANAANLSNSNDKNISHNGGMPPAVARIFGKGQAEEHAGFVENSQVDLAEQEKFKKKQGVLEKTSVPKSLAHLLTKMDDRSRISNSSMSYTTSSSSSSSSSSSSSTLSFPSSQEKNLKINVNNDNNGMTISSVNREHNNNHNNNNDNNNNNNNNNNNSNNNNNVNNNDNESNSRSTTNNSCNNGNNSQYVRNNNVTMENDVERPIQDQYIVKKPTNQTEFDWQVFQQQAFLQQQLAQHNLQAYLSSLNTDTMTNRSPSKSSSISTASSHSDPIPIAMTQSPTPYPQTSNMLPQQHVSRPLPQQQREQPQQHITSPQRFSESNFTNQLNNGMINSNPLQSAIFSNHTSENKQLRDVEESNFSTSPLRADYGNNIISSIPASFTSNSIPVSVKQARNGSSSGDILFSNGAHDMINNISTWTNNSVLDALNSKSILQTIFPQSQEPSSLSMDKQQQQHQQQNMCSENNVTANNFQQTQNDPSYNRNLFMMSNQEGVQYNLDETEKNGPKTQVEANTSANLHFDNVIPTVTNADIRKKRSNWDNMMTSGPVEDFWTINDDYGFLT

Going from CCCAGTCA to CCTAGAAC, the “PBM E-score” value rises from -0.242 to -0.0753.

Compared with CGACGGAG, AGACGGAT is lower in “PBM E-score” value: 0.421 for the first, 0.176 for the second.

First: AGACGGAA
Second: CGACGGAA
The “PBM E-score” value of the first is lower: 0.238 for the first, 0.339 for the second.

Compared with AGACGGAG, CGACGGAC is lower in “PBM E-score” value: 0.392 for the first, 0.337 for the second.

Compared with ATTGGACG, AATATGCC is lower in “PBM E-score” value: -0.00534 for the first, -0.0168 for the second.

Compared with ACATATCA, CTAGGCTA is lower in “PBM E-score” value: -0.0989 for the first, -0.193 for the second.

First: AAAGTCCG
Second: CAGGTCCG
The “PBM E-score” value of the first is higher: 0.482 for the first, 0.353 for the second.

Going from ATAGTCCC to CCGGTCCA, the “PBM E-score” value rises from -0.153 to 0.21.

Going from ATAGTCCG to AAAGTCCA, the “PBM E-score” value falls from 0.413 to -0.0593.

Going from AAGGTCCG to CCGGTCCG, the “PBM E-score” value rises from 0.426 to 0.45.

Compared with CCGGTCCC, ATAGTCCA is lower in “PBM E-score” value: 0.355 for the first, -0.109 for the second.

Going from AAGGTCCA to AAAGTCCT, the “PBM E-score” value rises from -0.124 to 0.226.

First: CCGTTGAG
Second: ACTAGCTC
The “PBM E-score” value of the first is higher: 0.0643 for the first, -0.157 for the second.

Compared with AGAGCTGC, AAACAACA is lower in “PBM E-score” value: -0.0659 for the first, -0.119 for the second.

Compared with CGTATCCC, GGACTTAC is higher in “PBM E-score” value: 0.048 for the first, 0.305 for the second.

Going from GAAGCTAC to AACACCTC, the “PBM E-score” value falls from -0.144 to -0.251.

First: GTGTGGTA
Second: CAAGTCCG
The “PBM E-score” value of the first is lower: -0.165 for the first, 0.455 for the second.

Compared with CAAGTCCA, CAAGTCCC is higher in “PBM E-score” value: -0.118 for the first, -0.108 for the second.

Compared with CGAGTCCG, AGAGTCCG is lower in “PBM E-score” value: 0.391 for the first, 0.347 for the second.

Compared with CGAGTCCA, CCGAGACG is higher in “PBM E-score” value: -0.144 for the first, 0.134 for the second.

Going from ACCTCAGA to GGCCCGCA, the “PBM E-score” value rises from -0.0802 to 0.188.

First: GGCCCGGA
Second: CCCCCGGC
The “PBM E-score” value of the first is higher: 0.395 for the first, 0.254 for the second.

Compared with GCCCCGGC, CCCCCGGA is higher in “PBM E-score” value: 0.259 for the first, 0.395 for the second.

Going from TCCCCGGA to CCCCCCGA, the “PBM E-score” value falls from 0.435 to 0.083.

Going from TCCCCGAA to GGCCCGTA, the “PBM E-score” value falls from 0.357 to 0.173.

Going from GCCCCCGA to GCCCCGGA, the “PBM E-score” value rises from 0.0674 to 0.439.

First: TCCCCCGA
Second: ATATTTTC
The “PBM E-score” value of the first is higher: 0.263 for the first, 0.0689 for the second.

Compared with GACCTAAC, GCAGACGA is lower in “PBM E-score” value: 0.0677 for the first, -0.119 for the second.

First: GGATCTGA
Second: AACCCATC
The “PBM E-score” value of the first is higher: 0.00665 for the first, -0.0461 for the second.

Going from CAGTCATG to ATGGCTGG, the “PBM E-score” value falls from -0.129 to -0.209.

Going from CCAGCATC to ATCACTGC, the “PBM E-score” value falls from -0.0271 to -0.0314.

Going from ACTGTGGC to GGACTGAC, the “PBM E-score” value rises from -0.32 to -0.0427.

Going from CCCCTTAC to AGCCCGGG, the “PBM E-score” value rises from -0.195 to 0.328.

Going from CGCCCGAA to AGCCCGGA, the “PBM E-score” value rises from 0.111 to 0.448.

Compared with CCCCGGGC, CCCCCGGG is lower in “PBM E-score” value: 0.342 for the first, 0.296 for the second.

First: AGCCCGGC
Second: ACCCGGGG
The “PBM E-score” value of the first is higher: 0.332 for the first, 0.246 for the second.

Going from CGCCCGGA to ACCCCGGG, the “PBM E-score” value falls from 0.435 to 0.404.

Going from CCCCGGGG to AACCCGGG, the “PBM E-score” value falls from 0.412 to 0.319.

First: CGCCCGGC
Second: GTAAATGA
The “PBM E-score” value of the first is higher: 0.292 for the first, 0.024 for the second.

First: GACAAGCC
Second: CGACTTAG
The “PBM E-score” value of the first is higher: -0.0446 for the first, -0.168 for the second.

Going from GCAACTCC to AACGCCAA, the “PBM E-score” value falls from 0.327 to -0.0358.

Compared with GATTTCTA, CATCCACG is lower in “PBM E-score” value: 0.238 for the first, -0.153 for the second.

Going from CGCTAGGC to GCATGGCA, the “PBM E-score” value rises from -0.0311 to 0.0442.
